# Most compounds without a hit are left out; they make up all but 8.3% or so of the library.
# HCMV inh – inhibitors of human cytomegalovirus; HFF cells, HCMV-luciferase reporter, 72 h; active compounds read low; activity change, negative = inhibition, % at 57.5 µM; hit rate 4.5% among 410,000; in the data active = activity change below about -60%; inconclusive = no clear call, values can overlap the other calls; inactive = above about -39%
#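 Human foreskin fibroblasts infected with luciferase-reporter HCMV at MOI 1 PFU/cell, compounds at two doses. Luciferase measured 72 h post infection; normalized to buffer-only basal and Salinomycin (10uM) controls.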
# FMDV inh – antivirals against foot and mouth disease virus. FMDV antiviral cell-based qHTS. hit rate 1.2% among 410,000. Potency, µM (highest dose often 57.9 µM), inactives show at the top dose activity change, negative = inhibition, usual class: inhibitors; calls by dose curve; tested in HEK293T cells; also: read-out not given here; potency is read from the fitted curve at half-maximal effect; nearly all actives have a fitted effect of over 45% in size
# HCV inh – HCV inhibition. Huh7.5.1 HCVcc-Cre infection, luciferase reporter, 44 h. Potency, µM (top dose mostly 41.8 µM), inactives show at the top dose activity change, negative = inhibition, actives largely listed as inhibitors. hit rate 3.4% among 340,000. AID 651820; also: potency is read from the fitted curve at half-maximal effect
#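 Infectious HCVcc-Cre (~0.5 moi) was added to cells just after compound, with cells seeded 4 h earlier at 1,000 per well. Luciferase activity after 44 h culture reported infection; substrate was incubated 15 min at room temperature before reading.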
# Lassa entry inh – inhibitors of Lassa virus binding or cell entry. hit rate 1.2% among 300,000. Lassa virus pseudotype entry inhibition, cell reporter. Potency, µM (series often up to 37.9 µM), for inactives: top-dose activity change, negative = inhibition, hits mostly inhibitors; calls by dose curve; tested in HEK293 cells; also: potency is read from the fitted curve at half-maximal effect; nearly all actives have a fitted effect of over 50% in size
# FBPA Giardia inh – inhibitors of Giardia lamblia fructose-1,6-bisphosphate aldolase; A8B2U2; purified Giardia FBPA; Potency, µM (series often up to 59.6 µM), for the others: at the top dose activity, negative = inhibition, usual class: inhibitors; hit rate 0.71% among 290,000; AID 2451; also: potency is read from the fitted curve at half-maximal effect; nearly all actives have a fitted effect of over 55% in size
# Target sequence (A8B2U2 whole entry, looked up): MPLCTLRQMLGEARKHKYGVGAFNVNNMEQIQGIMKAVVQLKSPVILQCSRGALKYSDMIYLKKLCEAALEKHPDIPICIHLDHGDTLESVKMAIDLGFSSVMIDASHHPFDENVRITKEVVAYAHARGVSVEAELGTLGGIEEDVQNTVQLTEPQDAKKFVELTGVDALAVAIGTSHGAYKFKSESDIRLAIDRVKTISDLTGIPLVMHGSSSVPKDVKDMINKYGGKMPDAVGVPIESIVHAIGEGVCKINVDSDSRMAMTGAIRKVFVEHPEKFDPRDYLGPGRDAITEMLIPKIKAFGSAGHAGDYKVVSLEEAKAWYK
#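 Giardia FBPA (40 nM reagent) was preincubated 10 min at RT with compound (up to 57.5 uM final), then substrate plus GAPDH/TPI/NAD/arsenate coupling system with diaphorase/resazurin was added; resorufin fluorescence (525/598 nm) was read after 20 min.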
# Marburg entry inh – Marburg virus entry inhibition. Marburg virus pseudotyped entry inhibition, cell reporter. Potency, µM (highest dose often 37.8 µM), for inactives: at the highest dose activity change, negative = inhibition, most hits filed as inhibitors. hit rate 1.8% among 300,000. AID 540276; calls by dose curve; tested in HEK293 cells; also: potency is read from the fitted curve at half-maximal effect
# An asterisk follows results filed as active; u = inconclusive; x = not tested or not shown; [ ] = another dose, or the depositor's remark. Unless noted, calls follow the shape of the dose curve; as a rule, active = well fitted curve in the direction sought with a large enough effect; inconclusive = small, poorly fitted or top-dose-only effect, or another doubt; inactive = no such curve, though single readings can be large; an effect the other way counts as inactive or inconclusive. % is scaled to controls: 0 for no effect and ±100 for the full control effect.
SMILES,HCMV inh,FMDV inh,HCV inh,Lassa entry inh,FBPA Giardia inh,Marburg entry inh
CN1CCN2c3ccccc3Cc3ccccc3C2C1 (centres undefined),u,-27%,4%[8.37 µM],u,u,5.6µM*
COc1ccc(NC(=O)C2Cc3cccc(OC)c3O/C2=N\O)cc1 (centres undefined),-29,-1%,u,x,11%,x
COc1ccc(CC(=O)Nc2cccc(S(=O)(=O)N3CCCC3)c2)cc1OC,-85*,-27%,4.5µM*,x,x,x
CCN(CC)C(c1ccc(C)cc1)c1nnnn1C1CCCCC1 (centres undefined),-34,-19%,35µM*,24%,-4%,-18%
CCOC(=O)C1(CCOc2ccccc2)CCN(Cc2cnc(C)s2)CC1,-34,-19%,u,u,-11%,u
Cc1ccc(Cn2cc(C=O)c3ccccc32)cc1,-29,-28%,-11%,u,5%,1.4µM*
COc1ccc(CNC(=O)c2ccc3c(c2)CCN3S(=O)(=O)c2ccc(Cl)cc2)cc1,-30,-27%,x,-30%[46.1 µM],x,u
COC(=O)Nc1nc2ccc(Oc3ccc(NC(=O)Nc4cccc(Br)c4)cc3)cc2[nH]1,x,x,x,18µM*,x,x
COc1ncc2nc(-c3cccs3)c(=O)n(-c3ccccc3)c2n1,x,12%,x,x,-3%,x
Cc1nnc(SCC2=C(C(=O)O)N3C(=O)C(NC(=O)Cn4nc(C(F)F)c(Cl)c4C)C3SC2)s1 (centres undefined),-35,17%,5%,1%,4µM*,-18%[46.1 µM]
COc1ccc(F)c(CN2CCC3(CCC(CNC(=O)c4cc(C)nn4C)O3)CC2)c1 (centres undefined),x,-24%,x,x,x,x
Cc1cccc(N2CCN(C(=O)CC(NC(=O)c3ccccc3)c3ccccc3)CC2C)c1 (centres undefined),-66*,u,-28%,u,-3%,u
Oc1ccc(/C=C\c2cc(O)cc(O)c2)cc1,x,u,x,x,6%,u
O=C(O)CC1c2ccccc2CCN1S(=O)(=O)c1ccccc1 (centres undefined),-23,9%,16%,9%,x,7%[46.1 µM]
O=[N+]([O-])c1ccc(N2CCCC2)nc1N1CCCC1,-4,-14%,-31%,-6%,-6%,u
CCn1c(C)c(C(C)=O)c(N2CCN(c3ccccc3)CC2)nc1=S,54,-8%,-16%,2%,u,-5%
Oc1ccccc1N1CCN(C(=S)Nc2ccc(SC(F)F)cc2)CC1,u,u,u,5µM*,0%,u
CC(=O)N1c2ccc(S(=O)(=O)N3CCC(C(=O)Nc4cccc(F)c4)CC3)cc2CC1C (centres undefined),-61*,u,u,4%[46.1 µM],x,-2%[46.1 µM]
CCOC(=O)C1=CN(CCC=C(C)C)C(=O)NC1c1ccccc1 (centres undefined),x,x,x,u,x,7%[14.2 µM]
COc1ccccc1NS(=O)(=O)c1ccc(C)c(C(=O)NC2CCN(Cc3ccccc3)CC2)c1,-76*,u,2.2µM*,u,x,u
CCC(CO)Oc1cc(NCc2ccc(C(C)(C)C)cc2)c2ncn(C(C)C)c2c1 (centres undefined),18,-20%,7.9µM*,x,x,x
Cc1cccc(NC2=C(C#N)C(=O)NC3(CCCC3)S2)c1,-12,12%,14%,x,u,x
COc1ncc2nc(-c3ccc(F)cc3)c(=O)n(-c3ccccc3)c2n1,x,-12%,x,x,0%,x
CCCc1nc(SCc2cccnc2)c2c(=O)n(C)c(=O)n(C)c2n1,-27,u,10µM*,x,8%,x
COc1ccc(C(=O)N2CCC[C@@]3(CCN(c4ccccc4)C3)C2)cc1,x,-26%,x,x,4%,x
SMILES,HCMV inh,FMDV inh,HCV inh,Lassa entry inh,FBPA Giardia inh,Marburg entry inh
COCC(=O)N1CCC2(CC1)CCN(c1ncccn1)CC2,x,11%,x,x,3%,x
N#CC1=C2Sc3ccccc3N2CCCC1=O,-16,33%,23%,u,14%,12%
OCC1(Cc2cccc(C(F)(F)F)c2)CCN(Cc2cc(F)cc(F)c2)CC1,-62*,-9%,u,u,-3%,u
COc1ccc(-c2nc(CNS(=O)(=O)c3ccc(C)cc3)cs2)cc1,19,-17%,x,u,x,u
C/C(CCN1CCCc2nc(C)c(C)cc21)=N\O[C@@H](C)c1cn([C@H](CO)Cc2ccccc2)nn1,x,x,x,x,1%[12.9 µM],x
CN(CC(=O)NCc1ccc(Cl)cc1)S(=O)(=O)c1ccc2c(c1)c(=O)n(C)c(=O)n2C,-9,3%,x,14%[46.1 µM],x,0%[46.1 µM]
CN(C)S(=O)(=O)c1ccc(C(=O)Nc2nc(-c3cc4ccccc4o3)cs2)cc1,-69*,u,u,u,0%,u
CC(C)N(Cc1ccccc1)C(=O)CN1C(=O)CSc2ccc(S(=O)(=O)N3CCCC3)cc21,-22,-10%,x,u,x,x
c1ccc(Cn2c(CN3CCCC3)nc3ccccc32)cc1,9,-19%,14%,20%,8%,-27%
CCN(CC)CCSc1nnc2c3cc(C)ccc3n(Cc3ccccc3)c2n1,-85*,-25%,13µM*,u,2%,u
CC(C)NC(=O)N1CCCC2(CCN(C(=O)c3csnn3)CC2)C1,x,2%,x,x,0%,x
C=CCNC(=S)Nc1ccc(C)c(S(=O)(=O)N2CCCCC2)c1,21,12%,2%,-27%,-8%,-14%
COc1ccc(CN(C)CC2CCCN(CCc3ccc(F)cc3)C2)cc1OC (centres undefined),0,-1%,u,x,-4%,x
CCOC(=O)CC(NC(=O)c1cc2c(=O)n3cccc(C)c3nc2s1)c1ccc(OCC)c(OC)c1 (centres undefined),36,3%,x,4%[46.1 µM],x,-20%[46.1 µM]
CCN(CC)CCCN1C(=O)CSC1c1ccc([N+](=O)[O-])cc1 (centres undefined),-102*,-3%,12%,x,3%,x
O=C(c1cc2c(s1)-c1ccccc1S(=O)(=O)C2)N1CCCC1,-40,-1%,1%,x,0%,x
Cc1ccc(CNc2ncnc3cc(Cl)ccc23)cc1,u,u,11µM*,x,0%,x
CCOc1ccc(C(=O)Nc2ccc(S(=O)(=O)N3CCCCC3c3cccnc3)cc2)cc1 (centres undefined),-89*,32µM*,x,u,x,x
O=C(NCc1ccc2[nH]c3c(c2c1)CCCC3)c1ccc(S(=O)(=O)N2CCOCC2)cc1,-4,-5%,u,u,-1%,-3%
COc1ccc(C2C(C(=O)Nc3ccccc3)=C(C)Nc3nc(-c4ccccc4Cl)nn32)cc1OC (centres undefined),1,-15%,x,u,x,u

# Source: PubChem BioAssay (National Center for Advancing Translational Sciences (NCATS))
